In PubChem BioAssay (NCI):
The panel holds about 79,000 compounds, 15% with a hit somewhere; the sample as a whole holds those more often. Active and inactive are the calls of the source. Cut-off read from the data, not from the text of the source: active = growth inhibition above about 70%; inactive = the rest.

Columns and labels:
[1] = NCI Yeast Anticancer Drug Screen. Data for the wt1 strain (AID 149);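 note: 0% = growth of vehicle-treated wt1 cultures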; conditions: S. cerevisiae wt1 strain (SPY 50644) growth inhibition, stronger effect = higher value
Summary of the method: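 Measured: growth of wt1 yeast under compound versus vehicle treatment, reported as inhibition.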

[2] = NCI Yeast Anticancer Drug Screen. Data for the rad50EPP+ strain (AID 151);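 note: 0% = growth of vehicle-treated control cultures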; conditions: S. cerevisiae rad50 mutant strain, stronger effect = higher value
Summary of the method: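 In this screen, rad50EPP+ yeast were exposed to compounds. Growth inhibition was scored against vehicle-treated controls.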

[3] = NCI Yeast Anticancer Drug Screen. Data for the mgt1 strain (AID 153); conditions: S. cerevisiae mgt1 mutant growth inhibition, stronger effect = higher value
Summary of the method: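 mgt1 strain exposed; growth vs vehicle control recorded as inhibition.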

[4] = NCI Yeast Anticancer Drug Screen. Data for the rad50 strain (AID 155);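 note: 0% = growth of vehicle-only cultures of the same strain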; conditions: S. cerevisiae rad50 strain growth inhibition, stronger effect = higher value
Summary of the method: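 Growth of the mutant yeast was measured after compound exposure and referenced to vehicle-treated cultures.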

[5] = NCI Yeast Anticancer Drug Screen. Data for the mec2-1 strain (AID 157); conditions: S. cerevisiae mec2-1 strain, stronger effect = higher value
Summary of the method: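 Vehicle-treated cultures served as reference for growth inhibition of compound-exposed mec2-1 yeast.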

[6] = NCI Yeast Anticancer Drug Screen. Data for the rad14 strain (AID 159);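 note: 0% = growth of vehicle-treated control cultures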; conditions: S. cerevisiae rad14 strain growth inhibition, stronger effect = higher value
Summary of the method: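 Here, inhibition of yeast growth was measured after compound exposure, using a strain with a genetic defect in DNA damage repair and vehicle-treated cultures as the reference.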

[7] = NCI Yeast Anticancer Drug Screen. Data for the sgs1 mgt1 strain (AID 161);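 note: 0% = growth of cultures given vehicle only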; conditions: S. cerevisiae sgs1 mgt1 strain, stronger effect = higher value
Summary of the method: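 Genetically altered yeast, compound exposure, growth inhibition relative to vehicle.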

[8] = NCI Yeast Anticancer Drug Screen. Data for the CLN2oe strain (AID 163);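 note: 0% = growth of vehicle-only control cultures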; conditions: S. cerevisiae CLN2oe strain, stronger effect = higher value
Summary of the method: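 Inhibition relative to vehicle-treated yeast is reported. Cells: strain with genetic alteration in cell-cycle control, grown with compound.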

[9] = NCI Yeast Anticancer Drug Screen. Data for the cln2 rad14 strain (AID 165);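 note: 0% = growth equal to vehicle treated cultures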; conditions: S. cerevisiae cln2 rad14 strain, stronger effect = higher value
Summary of the method: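 Each compound was tested on cln2 rad14 yeast. Inhibition of growth was calculated against vehicle-exposed controls.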

[10] = NCI Yeast Anticancer Drug Screen. Data for the bub3 strain (AID 167); conditions: S. cerevisiae bub3 mutant strain, stronger effect = higher value
Summary of the method: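 Whole-cell yeast assay. The mutant strain was incubated with compounds, and growth inhibition was determined by comparison with vehicle-treated cells.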

[11] = NCI Yeast Anticancer Drug Screen. Data for the wt2 strain (AID 169);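 note: 0% = growth of vehicle-treated yeast cultures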; conditions: S. cerevisiae wt2 strain growth inhibition, stronger effect = higher value
Summary of the method: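 Inhibition of yeast growth was determined after compound treatment, normalised to controls receiving only vehicle.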

[12] = NCI Yeast Anticancer Drug Screen. Data for the mlh1 strain (AID 171);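 note: 0% = growth of vehicle-treated control cultures of the same strain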; conditions: S. cerevisiae mlh1 strain growth inhibition, stronger effect = higher value
Summary of the method: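 Vehicle-normalised growth inhibition of a repair- or checkpoint-altered yeast strain following compound treatment.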

[13] = NCI Yeast Anticancer Drug Screen. Data for the sgs1 strain (AID 173);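 note: 0% = growth of vehicle-only control cultures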; conditions: S. cerevisiae sgs1 mutant, stronger effect = higher value
Summary of the method: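 Screen format: yeast with repair or checkpoint alterations, compound exposure, growth read relative to vehicle.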

[14] = NCI Yeast Anticancer Drug Screen. Data for the mlh1 rad18 strain (AID 175); conditions: S. cerevisiae mlh1 rad18 strain growth inhibition, stronger effect = higher value
Summary of the method: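 Vehicle-treated cultures served as the reference for growth inhibition in a yeast strain carrying DNA damage repair alterations exposed to each compound.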

[15] = NCI Yeast Anticancer Drug Screen. Data for the rad18 strain (AID 177); conditions: S. cerevisiae rad18 mutant growth inhibition, stronger effect = higher value
Summary of the method: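 Test articles were incubated with altered yeast defective in DNA damage repair. Results are given as inhibition of growth versus vehicle.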

[16] = at 5.0 µM (retest, dose inferred, filed as 0.5)
[17] = at 50.0 µM (retest, dose inferred, filed as 5.0)

Measured: growth inhibition

Cc1cc(N(CCOS(C)(=O)=O)CCOS(C)(=O)=O)ccc1C=O
inactive: [1]; at 1.2 µM 27% | [1]; at 3.7 µM 28% | [1]; at 11.0 µM 32% | [1]; at 33.0 µM 37% | [1]; at 100.0 µM 31% | [2]; at 1.2 µM 15% | [2]; at 3.7 µM 45% | [2]; at 11.0 µM 34% | [2]; at 33.0 µM 30% | [2]; at 100.0 µM 15% | [3]; at 1.2 µM 14% | [3]; at 3.7 µM 26% | [3]; at 11.0 µM 34% | [3]; at 33.0 µM 41% | [3]; at 100.0 µM 44% | [4]; at 1.2 µM 4% | [4]; at 3.7 µM 16% | [4]; [16] 29% | [4]; at 11.0 µM 26% | [4]; at 33.0 µM 43% | [4]; [17] 57% | [4]; at 50.0 µM 50% | [4]; at 100.0 µM 66% | [5]; at 1.2 µM 6% | [5]; at 3.7 µM 23% | [5]; [16] 24% | [5]; at 11.0 µM 24% | [5]; at 33.0 µM 41% | [5]; [17] 57% | [5]; at 50.0 µM 54.8% | [5]; at 100.0 µM 68% | [6]; at 1.2 µM 20% | [6]; at 3.7 µM 36% | [6]; at 11.0 µM 50% | [6]; at 33.0 µM 64% | [7]; [16] 13% | [7]; [17] 38% | [7]; at 50.0 µM 12.8% | [8]; at 1.2 µM 2% | [8]; at 3.7 µM 9% | [8]; at 11.0 µM 10% | [8]; at 33.0 µM 36% | [8]; at 100.0 µM 34% | [9]; [16] 34% | [9]; [17] 45% | [9]; at 50.0 µM 36.9% | [10]; at 1.2 µM 16% | [10]; at 3.7 µM 17% | [10]; [16] -3% | [10]; at 11.0 µM 4% | [10]; at 33.0 µM 18% | [10]; [17] 13% | [10]; at 50.0 µM 4.7% | [10]; at 100.0 µM 34% | [11]; at 1.2 µM -45% | [11]; at 3.7 µM -46% | [11]; at 11.0 µM -43% | [11]; at 33.0 µM 1% | [11]; at 100.0 µM 33% | [12]; at 1.2 µM 14% | [12]; at 3.7 µM 28% | [12]; at 11.0 µM 24% | [12]; at 33.0 µM 52% | [12]; at 100.0 µM 60% | [13]; at 1.2 µM 19% | [13]; at 3.7 µM 22% | [13]; at 11.0 µM 39% | [13]; at 33.0 µM 51% | [13]; at 100.0 µM 58% | [14]; [16] 56% | [15]; at 1.2 µM 29% | [15]; at 3.7 µM 50%
active: [6]; at 100.0 µM 83% | [14]; [17] 88% | [14]; at 50.0 µM 82.5% | [15]; at 11.0 µM 70% | [15]; at 33.0 µM 86% | [15]; at 100.0 µM 89%

O=C(O)CN(CCNC(=O)OCC1c2ccccc2-c2ccccc21)CCNC(=O)OCC1c2ccccc2-c2ccccc21
inactive: [1]; at 1.2 µM -1% | [1]; at 3.7 µM -4% | [1]; at 11.0 µM 2% | [2]; at 1.2 µM 0% | [2]; at 3.7 µM 4% | [2]; at 11.0 µM 5% | [2]; at 33.0 µM 7% | [2]; at 100.0 µM 5% | [3]; at 1.2 µM -4% | [3]; at 3.7 µM -1% | [3]; at 11.0 µM 9% | [4]; at 1.2 µM -3% | [4]; at 3.7 µM -9% | [4]; [16] -21% | [4]; at 11.0 µM 11% | [4]; [17] 36% | [5]; at 1.2 µM -3% | [5]; at 3.7 µM -5% | [5]; [16] -10% | [5]; at 11.0 µM -3% | [5]; [17] -6% | [6]; at 1.2 µM 0% | [6]; at 3.7 µM 1% | [6]; at 11.0 µM 34% | [7]; [16] -1% | [7]; [17] -4% | [8]; at 1.2 µM -1% | [8]; at 3.7 µM 1% | [8]; at 11.0 µM 2% | [9]; [16] 3% | [9]; [17] 15% | [10]; at 1.2 µM -1% | [10]; at 3.7 µM 0% | [10]; [16] -16% | [10]; at 11.0 µM 1% | [10]; [17] -9% | [11]; at 1.2 µM -3% | [11]; at 3.7 µM -3% | [12]; at 1.2 µM -1% | [12]; at 3.7 µM -3% | [12]; at 11.0 µM 11% | [13]; at 1.2 µM 0% | [13]; at 3.7 µM -1% | [13]; at 11.0 µM 9% | [14]; [16] 3% | [14]; [17] 62% | [15]; at 1.2 µM -2% | [15]; at 3.7 µM -2% | [15]; at 11.0 µM 4%
active: [1]; at 33.0 µM 71% | [1]; at 100.0 µM 94% | [3]; at 33.0 µM 98% | [3]; at 100.0 µM 95% | [4]; at 33.0 µM 97% | [4]; at 50.0 µM 93.7% | [4]; at 100.0 µM 94% | [5]; at 33.0 µM 98% | [5]; at 50.0 µM 95.3% | [5]; at 100.0 µM 96% | [6]; at 33.0 µM 98% | [6]; at 100.0 µM 95% | [7]; at 50.0 µM 95.5% | [8]; at 33.0 µM 96% | [8]; at 100.0 µM 90% | [9]; at 50.0 µM 93.5% | [10]; at 33.0 µM 93% | [10]; at 50.0 µM 95% | [10]; at 100.0 µM 94% | [11]; at 11.0 µM 75% | [11]; at 33.0 µM 98% | [11]; at 100.0 µM 95% | [12]; at 33.0 µM 98% | [12]; at 100.0 µM 96% | [13]; at 33.0 µM 97% | [13]; at 100.0 µM 94% | [14]; at 50.0 µM 95.1% | [15]; at 33.0 µM 95% | [15]; at 100.0 µM 94%
